These results are taken from PubChem BioAssay AID632 (National Center for Advancing Translational Sciences (NCATS), 2007).

The list shows a part of the results. A number with no mark means an inactive call. Calls of active or inactive are those of the source.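 The calls were made as follows: active = compound lowering the Hsp90 and TPR2A binding signal, whether or not the linker counterscreen also flagged it as an artifact; inactive = the rest.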

The test system of the assay is Hsp90 C-terminal peptide / TPR2A co-chaperone interaction. The experiment in a line: Confirmation Concentration-Response Assay and Counterscreen for Disrupters of an Hsp90 Co-Chaperone Interaction. As to conditions: AlphaScreen TPR2A-His6 / biotin-Hsp90 peptide binding; at 46 µM (top of the series) unless noted. The text has this:
NIH Chemical Genomics Center [NCGC] NIH Molecular Libraries Screening Centers Network [MLSCN] MLSCN Grant: X01 MH077625-01 NCGC Assay Overview: Hsp90 (heat shock protein 90) is the essential molecular chaperone and it accounts for 1-2% of all cytosolic proteins and is critical for the activity of diverse cellular proteins that are involved in a variety of cellular processes, including development, cell cycle, and steroid hormone signaling. Its client proteins include signaling kinases such as IGF1R, Akt, v-Src, Raf-1; regulators of cell survival such as Bcr-Abl; and transcription factors such as mutated p53, estrogen and progesterone receptors. Hsp90 has emerged as an important target for cancer treatment due to its essential role in maintaining transformation and regulating the function of oncogenic signaling proteins. The in vivo function of Hsp90 is regulated by the binding and hydrolysis of ATP at its N-terminal. Geldanamycin binds to ATP site and inhibit Hsp90 function. Geldanamycin and its analogues are under clinical trials in cancer patients. […] This domain contains the binding site for tetratricopeptide repeat (TPR) domains on HOP (Hsp Organizing Protein). TPR is a structural motif used by a significant number of cochaperones by which the in vivo function of Hsp90 is regulated. TPR2A on HOP binds specifically to MEEVD motif of the C-terminal of Hsp90. […]
NCGC Assay Protocol Summary: The assay was performed to confirm activity from an initial qHTS screen, and to counterscreen for alpha screen platform artifacts. All samples were reordered, as powders when available, and sample material was evaluated for impurities and/or incorrect molecular mass at NCGC. […] Plates were read on EnVision (PerkinElmer, Boston, MA).TPR2A-His6 was produced using a bacteria expression system and purified using a well developed method (Ghosh et al., 2000). […] TPR2A-His6 binding to biotin-Hsp90 will bring streptavidin donor beads and nickel chelate acceptor beads (PerkinElmer) together and can be measured by Alpha reading by EnVision (PerkinElmer). […]
`CCOC(=O)c1c(NC(=O)CSc2nnc(Cc3csc(N)n3)n2C)sc(C)c1C`: the activity, negative = inhibition is -99.5% [alpha-screen platform artifact] (active). The figure for `Cc1nnc2[nH]c(=O)n(C)c(=O)c2n1` is 5.91% [at 40 µM]; for `Oc1c(C(c2ccccn2)N2CCOCC2)ccc2cccnc12` (stereo not drawn) it is -99.8% [alpha-screen platform artifact] (active).
